What all share (format): functional
Assay [1] concerns Plasmodium falciparum. In words: GSK_TCMDC: Inhibition of Plasmodium falciparum 3D7 in whole red blood cells, using parasite LDH activity as an index of growth. Test compounds present at 2uM.
Assay [2] has as its system Plasmodium falciparum. Put plainly: GSK_TCMDC: Inhibition of Plasmodium falciparum Dd2 in whole red blood cells, using parasite LDH activity as an index of growth. Test compounds present at 2uM.
Assay [3] has as its system HepG2. In words: GSK_TCMDC: Percent inhibition of human HepG2 cell line. Test compounds present at 10uM.

From ChEMBL document CHEMBL1157539, “Thousands of chemical starting points for antimalarial lead identification” (Nature, 2010) come the findings set out here.

For the compound `CCN(CCCN1CCCCC1)c1cc(C)nc(Nc2cc(F)cc(F)c2)n1.O=C(O)C(F)(F)F`, the values for the Inhibition in assay [1], in assay [2] and in assay [3] were 100%, 64% and 15%, respectively.

For `CC(NCCC1CCC(NC(=O)N[C@H](C)C(O)(c2ccccc2)c2ccccc2)CC1)c1cccc2ccccc12` (stereo not given in full), the Inhibition came out at 86% in assay [1], 58% in assay [2] and 43% in assay [3].

Take `COc1cc(C(=O)Nc2cccc(-c3nc4ccccc4[nH]3)c2)cc(OC)c1OC`: the Inhibition in assay [1] worked out at 99%; in assay [2], 41%; in assay [3], 25%.

For `COc1ccc2nccc([C@@H](O)CNCCCN(C)CCOc3cc(F)cc(F)c3)c2c1.O=C(O)C(=O)O`, the Inhibition turned out to be 99% in assay [1], 58% in assay [2] and 11% in assay [3].

Take `O=C(Nc1cccc(F)c1)N1CCC(CN2CCOC(c3ccccc3)(c3ccccc3)C2)CC1`: the values for the Inhibition in assay [1], in assay [2] and in assay [3] were 96%, 97% and 12%, respectively.

For `COc1ccc2c(=NN=Cc3c(OC)ccc4ccccc34)cc(C)[nH]c2c1`, the Inhibition worked out at 100% in assay [1], 85% in assay [2] and 7% in assay [3].

Turning to `COc1ccc(C(=O)CCC(=O)N(CCSC(C)(C)C)Cc2ccc(-c3ccc(CNCCc4ccc(S(C)(=O)=O)cc4)cn3)cc2)cc1F.O=C(O)C(F)(F)F`, the Inhibition in assay [1] was found to be 98%; in assay [2], 42%; in assay [3], 9%.

Take `COc1cc(NC(=O)CCCN2CCN(c3cccc(Cl)c3Cl)CC2)ccc1N1CCN(C(C)C)CC1.Cl`: the Inhibition in assay [1] stood at 99%; in assay [2], 59%; in assay [3], 31%.

Turning to `CN(C)c1ccc(CN2CCC(NC(=O)c3ccc(-c4cccc(C(F)(F)F)c4)s3)CC2)cc1.O=C(O)C(F)(F)F`, the Inhibition is 97% in assay [1], 40% in assay [2] and 90% in assay [3].

With `CCN1CCC(N(Cc2ccc(-c3ccc(C(F)(F)F)s3)cc2)C(=O)Cn2c(CCc3cccc(F)c3F)nc(=O)c3ccccc32)CC1.O=C(O)C(O)C(O)C(=O)O`, the Inhibition turned out to be 93% in assay [1], 95% in assay [2] and 47% in assay [3].
